Screening results (PubChem BioAssay)
Sampled rows, rich in hits. Any-hit rate of the full collection: about 28%.
CYP2C9 act: human CYP2C9 activators, primary screen, biochemical, luminescence; Cytochrome P450 2C9 (Homo sapiens), P11712; recombinant CYP2C9, luciferin-H conversion; hits give high values; factor 1 = untreated enzyme, 0 = blocked; activation factor at 5 µM; actives 1.4% (n = 96,000); AID 1024, 2008;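 active = activation factor of 2 or more for CYP2C9 at a 5 µM dose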
CYP2C9 inh: blockers of cytochrome P450 2C9 activity – biochemical, luminescence, ADME assay, primary screen; CYP2C9 Supersomes, luciferin-H conversion; inhibition, % at 5 µM; actives 20% (n = 96,000);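 active = blocking of liver enzyme CYP2C9 beyond about 50% at 5 µM, limit read from the data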
CYP2C19 inhib: blockers of cytochrome P450 2C19 activity – biochemical, luminescence, ADME assay, primary screen; P33261; CYP2C19 Supersomes, luciferin-H EGE luminescence, 30 min; inhibition, % at 5 µM; actives 21% (n = 96,000); AID 778, 2007;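 active = CYP2C19 inhibition above a set limit at 5 µM in the primary screen, cut at about 50% in these data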
Mac1 fbg enh: enhancers of CD11b/CD18 adhesion to fibrinogen, primary screen, K562 cells, luminescence; Integrin beta-2 (Homo sapiens) + Integrin alpha-M (Homo sapiens), P05107+P11215; ATPlite luminescence; activation, % at 10 µM; actives 0.07% (n = 93,000);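 active = 10 µM primary screen giving 50% or more activity, confirmed by 40% or more on retest at that dose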
Target sequence (P05107 whole entry, looked up, other chains not shown): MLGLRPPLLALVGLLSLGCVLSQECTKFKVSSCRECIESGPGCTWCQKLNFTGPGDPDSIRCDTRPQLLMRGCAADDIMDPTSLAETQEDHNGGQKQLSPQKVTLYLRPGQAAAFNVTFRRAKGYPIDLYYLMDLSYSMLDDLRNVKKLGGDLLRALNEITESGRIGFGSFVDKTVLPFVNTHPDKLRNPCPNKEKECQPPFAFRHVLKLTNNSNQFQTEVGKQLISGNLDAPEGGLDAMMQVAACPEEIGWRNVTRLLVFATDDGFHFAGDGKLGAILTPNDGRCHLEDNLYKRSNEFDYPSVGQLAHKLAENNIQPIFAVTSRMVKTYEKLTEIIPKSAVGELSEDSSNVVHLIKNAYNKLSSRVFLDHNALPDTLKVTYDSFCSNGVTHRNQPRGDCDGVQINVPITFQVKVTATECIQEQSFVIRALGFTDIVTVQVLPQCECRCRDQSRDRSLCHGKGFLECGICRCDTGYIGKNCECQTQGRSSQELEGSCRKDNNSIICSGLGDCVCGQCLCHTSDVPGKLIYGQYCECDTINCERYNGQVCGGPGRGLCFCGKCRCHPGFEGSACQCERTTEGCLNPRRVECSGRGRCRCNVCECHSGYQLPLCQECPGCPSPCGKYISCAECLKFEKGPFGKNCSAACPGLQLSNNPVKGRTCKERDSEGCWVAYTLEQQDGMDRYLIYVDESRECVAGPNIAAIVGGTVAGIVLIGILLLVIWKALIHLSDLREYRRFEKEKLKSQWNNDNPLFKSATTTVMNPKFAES
CD11b adhes inh: inhibitors of CD11b/CD18 adhesion to fibrinogen, primary screen, K562 cells, luminescence; Integrin beta-2 (Homo sapiens) + Integrin alpha-M (Homo sapiens), P05107+P11215; inhibition, % at 10 µM; AID 1497, 2009; actives 0.54% (n = 93,000); ATPlite luminescence; Mn2+ added to activate the integrin;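 active = primary inhibition of 50% or more at 10 µM, then 40% or more on retest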
CYP2C19 act: human CYP2C19 activators, primary screen, biochemical, luminescence | Cytochrome P450 2C19 (Homo sapiens), P33261 | recombinant CYP2C19, luciferin-H EGE luminescence; hits give high values; 0 = fully inhibited enzyme, 1 = untreated enzyme | activation factor at 5 µM | 96,000 tested, under 10 active;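 active = activation factor of at least 2 at 5 µM in the primary screen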
Each line names hits and unclear results; the compound was inactive in the other large screens.

CC(=O)[C@H]1[C@@H]2C(=O)N(c3cccc(Cl)c3)C(=O)[C@@H]2[C@H]2c3ccccc3C=CN21	none
Cc1cc(C)cc(NS(=O)(=O)c2ccc3c(c2)c(=O)n(C)c(=O)n3C)c1	none
CC(C)CN(Cc1c(O)ccc2c3c(c(=O)oc12)CCC3)CC(C)C	none (no result: Mac1 fbg enh, CD11b adhes inh)
CC(C)(C)c1ccc(C(=O)NNC(=O)Cc2cccc3ccccc23)cc1	CYP2C9 inh 58
Cc1nc2ccccc2n1/C(=N\S(=O)(=O)c1ccccc1)c1ccccc1	none (no result: CYP2C9 act, CYP2C9 inh, CYP2C19 inhib, CYP2C19 act)
O=C(Nc1ccc(Cl)cc1)Nc1ccccc1C(=O)NCc1ccco1	CYP2C9 inh 53
COc1cccc(-c2[nH]nc3c2C(c2ccoc2)C(C#N)=C(N)O3)c1 (centres undefined)	CYP2C19 inhib 86.9
Cc1nc(SCc2cccc(Oc3ccccc3)c2)n[nH]1	none
COc1cc(CNc2ncn[nH]2)cc(Br)c1OC	none
Cc1nnc(-c2cnn(C)c2N)n1Cc1ccc(Cl)cc1	none
CC1=C(C)CS(=O)N(c2ccc(S(N)(=O)=O)cc2)C1 (centres undefined)	CYP2C9 act 2.4
Cn1c(-n2c(CCN3C(=O)c4ccccc4C3=O)nc3ccccc3c2=O)nc2ccccc21	CYP2C9 inh 92, CYP2C19 inhib 87
COCCNc1nnc(SCC(=O)c2ccc3c(c2)OCO3)s1	CYP2C19 inhib 53
COc1cc(NC(=S)NCCC(c2ccccc2)c2ccccc2)c(OC)cc1Cl	none (no result: CYP2C9 act, CYP2C9 inh, CYP2C19 inhib, CYP2C19 act)
CSc1nc(-c2ccco2)nn1C(=O)c1cccs1	CYP2C9 inh 88
Nc1nc2n(n1)C(c1cccs1)CC(c1ccc(Br)cc1)N2 (centres undefined)	CYP2C19 inhib 66
Cc1ccc(NC(=S)Nc2nc(CC(=O)Nc3ccccc3)cs2)cc1	CYP2C19 inhib 59 (no result: Mac1 fbg enh, CD11b adhes inh)
Cc1nc(N)sc1N=Nc1ccc(Br)cc1	none
N#CC(c1ccc(Cl)cc1)(c1ncc(C(F)(F)F)cc1Cl)N1CCOCC1 (centres undefined)	none (no result: Mac1 fbg enh, CD11b adhes inh)
O=C(COc1ccc(Cl)cc1Cl)NCCCCc1ccccc1	none (no result: Mac1 fbg enh, CD11b adhes inh)
Cc1ccc[n+](CC(=O)Nc2cc(C(F)(F)F)ccc2Cl)c1	none
O=C(O)c1ccccc1C(=O)OCc1ccccc1	none
COc1ccc(CCNC2CC(=O)N(CCc3ccccc3)C2=O)cc1OC (centres undefined)	CYP2C19 inhib 60
CCN(Cc1ccccc1)C(=O)CC1Oc2ccccc2NC1=O (centres undefined)	CYP2C19 inhib 88.5
COC(=O)CC(NS(=O)(=O)c1cccs1)c1cccc2ccccc12 (centres undefined)	CYP2C19 inhib 100
CC(NC(=O)COC(=O)c1cn(-c2ccccc2)nc1-c1cccs1)c1ccccc1 (centres undefined)	CYP2C9 inh 67
Cc1ccc(S(=O)(=O)/C(C#N)=C/c2c(N3CC(C)OC(C)C3)nc3c(C)cccn3c2=O)cc1 (centres undefined)	CYP2C9 inh 72
O=C(NNc1ccccc1)C(=O)N1CCCCC1	none (no result: CYP2C9 act, CYP2C9 inh, CYP2C19 inhib, CYP2C19 act)
CCC1(C)Cc2ccccc2C(Nc2c(C)n(C)n(-c3ccccc3)c2=O)=N1 (centres undefined)	none
CCNC(=O)CSc1nc2ccccc2c(=O)n1OC	none
CN(C)S(=O)(=O)N1CCN(c2cc(Cl)ccc2Cl)CC1	CYP2C9 inh 68.0, CYP2C19 inhib 90.8
O=C(CCCNS(=O)(=O)c1cccc2nsnc12)NC1CCCCC1	none
CCOC(=O)CC1ON(C)C(=O)N1c1ccc(Cl)cc1Cl (centres undefined)	CYP2C19 inhib 98.6
Cc1nc(SCC(=O)O)c2oc3ccccc3c2n1	none
CCOC(=O)Cn1c(-c2ccccc2)nc2ccccc2c1=O	none
Cc1nnc(SCCc2ccccc2)[nH]c1=O	CYP2C9 inh 56
COc1ccccc1CNC(=O)C(CC(C)C)NS(=O)(=O)c1ccc2c(c1)oc(=O)n2C (centres undefined)	none
COc1ccc(N2CSC3=C(C#N)C(c4cc(OC)ccc4OC)CC(=O)N3C2)c(OC)c1 (centres undefined)	CYP2C9 inh 52.9
CCOC(=O)C1=C(Cc2ccc(Cl)cc2)C(=O)c2ccccc2C1=O	CYP2C9 inh 95, CYP2C19 inhib 100
O=C1N/C(=N\N=C\c2cccs2)SC1Cc1cccc(Cl)c1Cl (centres undefined)	none (no result: CYP2C9 act, CYP2C9 inh, CYP2C19 inhib, CYP2C19 act)
O=c1c(-c2nnc(SCc3ccc(Cl)cc3Cl)o2)cccn1Cc1ccccc1	CYP2C9 inh 65.6, CYP2C19 inhib 75.8 (no result: Mac1 fbg enh, CD11b adhes inh)
Cc1ccc(/C(N)=N/OC(=O)COc2ccccc2Cl)cc1	none
O=C(CCSc1ccccc1)NCC1CCCO1 (centres undefined)	CYP2C19 inhib 72
Cc1cc(C)c(C)c(C(=O)CSc2nnc(C)c(=O)[nH]2)c1C	CYP2C9 inh 94
C=C(C)c1cccc(C(C)(C)NC(=O)Nc2ncccn2)c1	none
N#Cc1nc(COc2cccc(Cl)c2)oc1NCc1ccncc1	CYP2C9 inh 100, CYP2C19 inhib 100
COc1cccc(CC2CC(=O)N(CCc3ccc4c(c3)OCO4)C2=O)c1 (centres undefined)	CYP2C19 inhib 96
CCOC(=O)C(NC(=O)CC)C(O)c1cccc([N+](=O)[O-])c1 (centres undefined)	none
COC(=O)c1cc(NS(=O)(=O)c2ccc(NCc3cccnc3)c([N+](=O)[O-])c2)cc(C(=O)OC)c1	none (no result: CYP2C9 act, CYP2C9 inh, CYP2C19 inhib, CYP2C19 act)
CC(C)OP(=O)(OC(C)C)C1(O)C(=O)Nc2ccccc21 (centres undefined)	none (no result: Mac1 fbg enh, CD11b adhes inh)
CCOC(=O)C(C)Sc1nc(C2CC2)cc(C(F)(F)F)c1C#N (centres undefined)	none (no result: Mac1 fbg enh, CD11b adhes inh)
CCn1c(Cc2c(C)[nH]c3ccccc23)n[nH]c1=S	CYP2C19 inhib 91
CCOCCCN(Cc1ccco1)C(=O)c1cc2c(=O)[nH]c3ccc(C)cc3c2s1	none
CCCCCCCOC(=O)C1=C(C)Nc2ncnn2C1c1cccs1 (centres undefined)	CYP2C9 inh 64, CYP2C19 inhib 74
Nc1cc(=O)[nH]c(=O)n1Cc1ccco1	none
Cc1ccccc1-c1nc(CS(=O)(=O)CC(=O)N(C)C2CCCCC2)c(C)o1	CYP2C19 inhib 86
O=C(Nc1ccccc1Cl)c1ccc(COc2ccc3c(c2)CCC3)cc1	none (no result: CYP2C9 act, CYP2C9 inh, CYP2C19 inhib, CYP2C19 act)
COc1ccc(N2CSC3=C(C#N)C(c4cc(OC)c(OC)cc4OC)CC(=O)N3C2)c(OC)c1 (centres undefined)	none
CC1CC(C)CN(C(=O)c2ccc3c(c2)N(Cc2ccccc2)CCS3)C1 (centres undefined)	none
CCCCC(CC)C(=O)NCc1ccccc1OC (centres undefined)	CYP2C19 inhib 53
CCCCN(CC)S(=O)(=O)N1CCC(C(=O)NCc2ccc(F)cc2)CC1	CYP2C19 inhib 58
O=C(CCN1C(=O)c2ccccc2C1=O)Nc1ccc(F)cc1F	none
CC(C)C(c1nnnn1Cc1ccccc1)N(Cc1ccco1)Cc1cccs1 (centres undefined)	CYP2C9 inh 89, CYP2C19 inhib 96
O=C(O)CCc1nc(-c2ccccc2Cl)no1	none
CCOC(=O)COc1c(Br)cc(/C=C2\SC(=O)N(CC(=O)N3CCCC3)C2=O)cc1OC	none
N#Cc1c(N)nc2c(c1-c1ccccc1)CCCC2	none
CCn1c(=O)cc(OCC(=O)NCC2CCCO2)c2ccccc21 (centres undefined)	none
